Screening data as filed in PubChem.
GALK inh: qHTS Assay for Inhibitors of Human Galactokinase (GALK); AID 1868, 2009; Purified GALK, Kinase-Glo residual ATP luminescence; P51570; Potency, µM (doses to about 57.5 µM), inactives show at the highest dose activity change, negative = inhibition, hits mostly inhibitors; actives 0.007% (n = 270,000); further: on the % scale 0 is the no-effect control and ±100 the full control effect
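Compounds were pin-transferred into ATP buffer (35 uM final), then GALK plus galactose (5 nM, 100 uM final) was added. After 1 h at room temperature, Kinase-Glo Plus was added and luminescence read after 10 min.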
Eya2 phos inh: qHTS Assay for Inhibitors of the Phosphatase Activity of Eya2; Protein phosphatase EYA2 (Homo sapiens), O00167; recombinant Eya2, OMFP fluorescence dephosphorylation (OMFP is methylfluorescein phosphate); Potency, µM (titrated, usually from 76.9 µM), for inactives: top-dose activity, negative = inhibition, usual class: inhibitors; actives 0.006% (n = 330,000); AID 488837, 2010; further: on the % scale 0 is the no-effect control and ±100 the full control effect
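Eya2 (0.2 uM) preincubated 10 min at ambient with compound, then OMFP substrate added at 50 uM; 10 min reaction in 50 mM HEPES pH 7.5, 50 mM NaCl, 5 uM MgCl2, 0.05% BSA, 1 mM DTT. Fluorescence read at Ex 485/Em 525 nm.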
USP2a block: qHTS Assay for Inhibitors of Ubiquitin-specific Protease USP2a Using CHOP2 as the Reporter | Ubiquitin carboxyl-terminal hydrolase 2 (Homo sapiens), O75604 | USP2 core, Ub-CHOP2 coupled fluorogenic reporter, 485/531 | Potency, µM (highest dose often 38.3 µM), for the others: top-dose activity change, negative = inhibition, actives largely listed as inhibitors | actives 0.01% (n = 330,000) | AID 463254, 2010;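 further: plate controls were DMSO wells for no effect and full inhibition by NEM control for full effect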
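Deubiquitinase activity read as fluorescence (485/531 nm) after Ub-CHOP2 cleavage activates the enterokinase reporter on its substrate; USP2 core 10nM, Ub-CHOP2 and substrate 25nM each, 30min compound preincubation then 60min RT; data normalized to NEM, curves fitted.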
ClpP mod: qHTS Assay for Activators of ClpP. purified B. subtilis ClpP, FRET peptide cleavage, 20 min. actives 1.9% (n = 340,000). ATP-dependent Clp protease proteolytic subunit (Bacillus subtilis (strain 168)), P80244. Potency, µM (series often up to 57.5 µM), inactives show at the top dose activity change, negative = active; active means well fitted falling curve with a large enough effect; inconclusive means small, poorly fitted or top-dose-only effect; inactive means no such curve, though single readings can be large or run the other way; further: the source files actives as falling curves though it sought activators and does not explain the sign; nearly all actives have a fitted effect of over 65% in size
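Purified B. subtilis ClpP, 10 microg/mL final in Tris/HCl pH8 with KCl, BSA, glycerol and Tween-20, cleaved an Abz/nitrotyrosine-quenched decapeptide. Fluorescence (ex 320, em 430) was read at 0 and 20 min at room temperature. Delta was normalized to 5.8 microM ADEP and DMSO/no-enzyme controls.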
* hit, by the source's call; ? = inconclusive; nt = no result shown. The full list was thinned out, with hits kept by preference. Unless noted, the call rests on the fitted dose curve; in most records, active means well fitted inhibition curve with a large enough effect; inconclusive means small, poorly fitted or top-dose-only effect, or effect the other way; inactive means flat fitted curve, though single readings scatter. Potency means the concentration at half of the fitted maximal effect.

SMILES	GALK inh	Eya2 phos inh	USP2a block	ClpP mod
CC(C)(C)N(NC(=O)Nc1ccccc1)C(=O)c1ccccc1	-5%	-1%	0%	0%
COc1ccc(-c2c(-c3ccccc3OC)sc3ccccc23)cc1OC	nt	-12%	4%	28µM*
Cc1ccc2[nH]c3c(c2c1)CCC3=O	0%	7%	3%	25µM*
COc1ccc(C2CC(c3cccs3)=NN2C(=O)CSc2nc3ccccc3s2)cc1 (stereo not given)	-1%	-6%	4%	?
O=C(Cn1ncc2c(=O)oc3ccccc3c21)N1CCC(N2CCCCC2)CC1	2%	5%	0%	1%
O=c1[nH]c2ccc(S(=O)(=O)N3CCN(Cc4ccccc4)CC3)cc2[nH]c1=O	-3%	8%	-1%	28µM*
COC(=O)c1ccc(-c2ccco2)n1Cc1cccc(C)c1	-5%	-3%	-1%	?
O=C(Cn1c(-c2cccs2)cc2cc(Cl)ccc21)N1CCN(c2ccccc2F)CC1	nt	nt	nt	13µM*
CCN(C(=O)COC(=O)C1=COCCO1)c1c(N)n(Cc2ccccc2)c(=O)[nH]c1=O	nt	4%	-1%	14µM*
Cc1cccc(NC(=S)N2CCN(Cc3ccccc3)CC2)c1C	1%	1%	-4%	3%
O=C(OCc1nnc(-c2ccccc2)o1)c1cn(-c2ccccc2)nc1-c1ccccc1	5%	-2%	3%	10µM*
COc1ccc(C2Nc3ccccc3C(=O)N2c2ccc(F)cc2)cc1COc1ccc(NC(C)=O)cc1 (stereo not given)	nt	nt	nt	5%
Cc1ccc2cc(C(c3nnnn3C3CCCC3)N3CCN(c4ccccc4)CC3)c(=O)[nH]c2c1 (stereo not given)	-4%	-1%	4%	-7%
Cc1nc(SCC(=O)NCCc2ccccc2)nc(C)c1C	-3%	-15%	4%	16µM*
COC(=O)CCN(C(=O)c1c(C)oc2ncnc(N3CCOCC3)c12)c1ccccc1	nt	nt	nt	1%
Cc1cc(C)c(NC(=O)c2ccccc2C(=O)c2ccccc2)c(C)c1	10%	0%	-2%	nt
CC(C)C(C(=O)NCc1ccco1)N(CC1CCCO1)C(=O)CNS(=O)(=O)c1ccccc1 (stereo not given)	6%	9%	0%	nt
CCC(C)Sc1cccc(-c2nc3ccc(Cl)cn3c2NCc2ccccc2)c1 (stereo not given)	nt	-27%	4%	25µM*
CCOc1ccc(CCNC(=O)C2CCCN(c3nn4c(=O)cc(C)nc4s3)C2)cc1 (stereo not given)	0%	-1%	-1%	1%
CCOC(=O)Cc1csc(NC(=O)CSc2nnc(C(C)C)n2C)n1	3%	2%	2%	0%
Cc1cc(C(=O)OCC(=O)Nc2cc(S(=O)(=O)N(C)C)ccc2C)c2ccccc2n1	7%	-2%	-7%	1%
COc1ccc(N2CCN(c3ncccc3-c3nc(-c4ccccc4C)no3)CC2)cc1	nt	nt	nt	1%
COC(=O)c1c[nH]c2c1-c1cc(C(=O)OCc3ccccc3)n(S(=O)(=O)c3ccc(C)cc3)c1C(=O)C2=O	nt	nt	nt	2%
O=C(Nc1ccc2c(c1)C(=O)N(CC1CCCO1)C2=O)c1cccc(Br)c1 (stereo not given)	-1%	-4%	1%	32µM*
O=C(Nc1ccc(Br)cn1)c1cccc(-c2cc3ccccc3oc2=O)c1	0%	-10%	1%	14µM*
SMILES	GALK inh	Eya2 phos inh	USP2a block	ClpP mod
COc1ccc2c(c1)c(=O)oc1cc(OCC(=O)NC3CC3)ccc12	-1%	3%	1%	?
CC1=C(C(=O)OCC2CCCO2)C(c2ccsc2)C2=C(CC(C)(C)CC2=O)N1 (stereo not given)	0%	-1%	-1%	-17%
CCOC(=O)C(C)Sc1ncnc2c1c(-c1ccccc1)cn2-c1ccc(OC)cc1 (stereo not given)	0%	-7%	0%	25µM*
O=c1c2ccccc2nc(/C=C/c2ccc(Cl)cc2)n1CCO	-2%	-11%	0%	32µM*
O=C(CC1C[C@H](C(=O)N2CCOCC2)[C@@]2(CCC3CCCC3)c3[nH]c4ccccc4c3CCN2C1=O)NCC12CC3CC(CC(C3)C1)C2 (stereo not given in full)	nt	-8%	3%	2%
COc1ccc(C2Nc3ccccc3C(=O)N2c2ccccc2)cc1COc1ccccn1 (stereo not given)	0%	10%	2%	28µM*
Cc1ccccc1C(=O)NC1CCCCCCC1	8%	?	-1%	2%
N#Cc1ccccc1NC(=O)C(=O)NCC(c1ccc2c(c1)OCO2)N1CCN(c2ccccc2)CC1 (stereo not given)	nt	nt	nt	0%
CN1CCN(C2CCN(Cc3ccc(O)c4ncccc34)CC2)CC1	nt	3%	1%	nt
COC(=O)Cn1c(=NC(=O)c2ccc(OC)c(OC)c2)sc2cc(OC)ccc21	-1%	2%	2%	?
CCc1nc(N2CCC(C)CC2)c2oc3ccccc3c2n1	3%	0%	-7%	32µM*
Cc1ccc(NC(=O)c2cc(C)nc3ccccc23)c(C)c1	3%	-15%	-2%	-1%
O=S(=O)(c1ccccc1)N(Cc1ccccc1)c1ccccn1	-2%	-41%	1%	-1%
O=C(CSc1ccc(-c2ccc(-n3cccn3)cc2)nn1)Nc1ccccc1F	nt	-7%	2%	16µM*
CC(=O)Nc1cc(C(=O)c2ccccc2)ccc1N1CCOCC1	0%	12%	0%	35µM*
Cc1ccc(S(=O)(=O)Nc2cccc3c2O[C@H](CN(C)Cc2ccccc2)[C@@H](C)CN([C@H](C)CO)C3=O)cc1	nt	8%	6%	2%
CCOC(=O)Cn1c(-c2ccc(Cl)nc2)nc2ccccc21	-1%	5%	1%	10µM*
CN1CCc2c(sc(/N=C/c3ccco3)c2C(N)=O)C1	5%	-5%	-1%	7%
C/C(=N\N1C(=O)c2ccccc2NC1c1ccccc1)c1ccccc1O (stereo not given)	-1%	-9%	0%	-3%
COC(=O)c1[nH]c2ccc(C)cc2c1NC(=O)CN1CCCC(C)(C)C1	-3%	-14%	-1%	18µM*
COc1ccc(S(=O)(=O)n2nc(C)c(S(=O)(=O)N3CCC(C)CC3)c2C)cc1OC	nt	nt	nt	-3%
CCOC(=O)c1c(NC(=O)c2ccco2)sc2c1CCCCC2	1%	-8%	-1%	35µM*
C#CCOCCOCCOCCNc1nc(N2CCN(C(=O)CCCCCCCCCCNC(=O)[C@H](CCCCN)n3cc(C)nn3)CC2)nc(N2CCN(C(=O)CCCCCCCCCCNC(=O)[C@H](CCCN=C(N)N)n3cc(C[C@@H](C)CC)nn3)CC2)n1	nt	22µM*	11µM*	-4%
COc1ccc2nc(NC(=O)C3CCCO3)sc2c1 (stereo not given)	2%	-3%	0%	0%
Cc1nnc(SCCN2CCOCC2)c2nn(-c3ccccc3F)c(C)c12	2%	6%	1%	14µM*
COc1ccc(CC(=O)N(Cc2cc3cc(OC)ccc3[nH]c2=O)C(C)C)cc1	-4%	0%	4%	32µM*
CCOC(=O)c1[nH]c2ccc(OCC)cc2c1NC(=O)CN1CCN(c2ccccn2)CC1	0%	-15%	-1%	18µM*
O=C(NC1CCCCCCC1)c1ccccc1O	-2%	14%	-2%	28µM*
O=C(COc1ccccc1)N1c2ccccc2Sc2ccccc21	-3%	0%	1%	16µM*
